According to PubChem BioAssay (NCATS):
Results filed as inconclusive are left out. Unmarked numbers belong to inactive results. The call rests on the fitted dose curve; in most records, active means well fitted inhibition curve with a large enough effect; inconclusive means small, poorly fitted or top-dose-only effect; inactive means flat fitted curve, though single readings scatter.

biological target: Calcium and integrin-binding protein 1 (Homo sapiens) (UniProt Q99828); experiment: Primary qHTS for Identification of Calcium Integrin Binding Protein 1 (CIB1) Competitor (AID 1508620); conditions: CIB1-GST / FITC-alphaIIb peptide fluorescence polarization; series mostly up to 114 µM; activity change, negative = inhibition: at the top concentration; further: top concentration of the series differs between compounds
Method in brief: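 Fluorescence polarization competition: GST-tagged CIB1 (1 uM final) preincubated with compound 15 min at room temperature, then FITC-labelled alphaIIb peptide (100 nM final) added. After 15 min at room temperature, polarization read at Ex 480/Em 540.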
On the % scale 0 is the no-effect control and ±100 the full control effect.

Chain of Calcium and integrin-binding protein 1 (Homo sapiens) (Q99828 whole entry, looked up): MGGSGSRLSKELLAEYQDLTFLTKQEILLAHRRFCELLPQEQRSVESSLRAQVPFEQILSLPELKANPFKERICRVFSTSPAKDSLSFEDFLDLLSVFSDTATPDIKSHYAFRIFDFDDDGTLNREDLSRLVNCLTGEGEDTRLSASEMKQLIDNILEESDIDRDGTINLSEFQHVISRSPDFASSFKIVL

Compound | activity change, negative = inhibition
O=[S+]([O-])(Nc1ccccc1)c1ccc(NCc2cccc(C(F)(F)F)c2Cl)cc1 | 2.94%
Cc1ccc2nc3sc(C(=O)NC4CCCCC4)cc3cc2c1 | 3.64%
C(=C/c1cccs1)/c1ccncc1 | -0.322%
Cc1cc2c(s1)c1cnn(Cc3cccc([N+](=O)[O-])c3)c(=O)c1n2C | 2.52%
Cc1ccc(-c2nc(NCC(=O)Nc3cccc(C(=O)O)c3)c3ccccc3n2)cc1 | -18.7%
C[C@H]1CN(S(=O)(=O)c2c(F)cccc2F)CCN1S(=O)(=O)c1ccc2c(c1)OCCO2 | -2.01%
CC(C)c1ccccc1-c1nccc(NCc2ccc(-c3ccnc(C(F)(F)F)c3)cc2)n1 | -0.0424%
COCC1CCCN(C(=O)CC(c2ccc3c(c2)OCO3)c2c(O)cc(OC)cc2OC)C1 (configuration not stated) | -3.64% [at 228 µM]
Cc1cccc(-n2cnc3cc(C(=O)N4CCC(Cc5ccccc5)CC4)ccc32)c1 | -6.76%
CS(=O)(=O)c1ccccc1-c1csc(N2CCC(C(N)=O)CC2)n1 | 1.27%
O=C1c2ccccc2C(=O)N1c1cccc2cnccc12 | -6.6%
Cc1cc(C)n2ncc(C(=O)Nc3ccc4c(c3)OCO4)c2n1 | -1.23%
Cc1nc(C)c(-c2ccc3ncnc(N(C)Cc4sccc4C)c3c2)s1 | -3.39%
Cc1cc(C(=O)Nc2ccc(NC(=O)Cc3ccc(Cl)c(Cl)c3)cc2)no1 | 5.17%
FC(F)(F)c1ccccc1-c1nc(NCc2ccccc2)c2ccccc2n1 | 1.56%
Cc1cc(-c2nnc3n2CCCCC3)c(C)n1-c1cccc(C#N)c1 | 3.78%
Cc1ccccc1C(=O)N1CCc2cc(-c3nc(NC(=O)Cc4ccc5ccccc5c4)sc3C)ccc21 | 1.06%
